# Bioassay records as filed in PubChem.
# aSyn rescue: qHTS of alpha-syn Inhibitors. AID 652106, 2013. 0.14% of 370,000 active. Yeast expressing alpha-synuclein, growth rescue, BacTiter-Glo, 24 h. Potency, µM (doses to about 46.1 µM), hits mostly activators; also: nearly all actives have a fitted effect of over 65% in size
#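 Rescue of yeast growth: cells expressing toxic alpha-synuclein, induced in galactose at OD600 0.02, incubated with compound 24 h at 30 C. ATP luminescence quantified growth; inhibitors of toxicity appear as activators.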
# TDP-43 yeast inh: qHTS of TDP-43 Inhibitors. AID 652104, 2013. TDP-43 expressing yeast growth rescue, BacTiter-Glo, 24 h. 1.8% of 410,000 active. Potency, µM (top dose mostly 46.1 µM), hits mostly activators; also: nearly all actives have a fitted effect of over 50% in size
#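 Yeast cells expressing TDP-43 under galactose induction are exposed to compounds for 24 hr at 30 deg C. BacTiter-Glo luminescence measures growth, so protective compounds score as activators.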
# FUS suppressor: qHTS for Suppressors of FUS Proteinopathy: Primary screen using FUS-linked yeast assay. AID 1347120, 2019. Potency, µM (doses to about 76.6 µM), actives largely listed as activators. 0.24% of 390,000 active. S. cerevisiae FUS-expressing, growth rescue, OD600, 24 h; also: nearly all actives have a fitted effect of over 55% in size
#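 Yeast FUS proteinopathy model; galactose-induced FUS (2%), starting OD 0.005. Cpds in dilution series, 24hr, 30C, 99% humidity. Abs 600 nm growth. Pos ctrl CP55940 (top 92uM final); neg ctrl DMSO.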
# Abeta yeast res: qHTS for compounds that reverse cellular toxicity of Amyloid beta (A-beta) peptide in yeast: Primary Screen; AID 1347071, 2019; 0.063% of 410,000 active; yeast expressing A-beta42, growth rescue, OD600, 48 h; response scale: 0% DMSO, 100% iron-clioquinol control; Potency, µM (series often up to 46.1 µM), most hits filed as activators; also: nearly all actives have a fitted effect of over 55% in size
#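 Growth rescue measured by 600 nm absorbance after 48 h yeast culture at 30 C with compound. Values normalized between DMSO and an equimolar ferric chloride plus clioquinol control.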
# Numbers stand for hits; – = inactive; ? = inconclusive; · = not tested or not shown; [ ] = remark or other dose. A selection: hits, their analogues and other compounds. The true share with any hit is near 2.1%. Calls follow the shape of the dose curve; as a rule, active = well fitted curve in the direction sought with a large enough effect; inconclusive = small, poorly fitted or top-dose-only effect, or another doubt; inactive = no such curve, though single readings can be large; an effect the other way counts as inactive or inconclusive.
SMILES,aSyn rescue,TDP-43 yeast inh,FUS suppressor,Abeta yeast res
Cc1ccc(/C=N/NC(=S)N2CCOCC2)cc1,–,22µM,·,?
Cn1cnc2c1c(=O)n(Cc1ccccc1)c(=O)n2C,–,–,–,–
O=C(NCCc1ccccc1)c1nn(-c2ccc(F)cc2)nc1CO,·,–,–,–
CC1Cc2ccccc2C[N+]1(C)CC(=O)c1ccc(I)cc1 (stereo not drawn),–,·,·,·
O=c1onc(-c2ccccc2)n1Cc1ccc([N+](=O)[O-])cc1,–,8.9µM,–,–
CCN(Cc1ccc(Cl)s1)C(=O)c1cccc(OCc2c(C)noc2C)c1,–,35µM,·,–
c1ccc(CNc2ncnc3scc(-c4cccs4)c23)nc1,–,18µM,–,–
CCc1cccc(NC(=O)c2oc3ccc4c(c3c2C)C(=O)CC(C)(C)O4)c1,·,–,–,–
CCCCn1c(CN2CCN(c3cccc(Cl)c3)CC2)nc2c1c(=O)n(C)c(=O)n2C,–,20µM,–,–
CCc1ccc(-c2csc(NC(=O)C3=COCCO3)n2)cc1,–[1.84 µM],17.8µM,–,–
COc1ccc(S(=O)(=O)Cc2ccc(C(=O)N3CCN(c4cc(C)ccc4C)CC3)o2)cc1,–,?,?,–
O=C(Nc1ccccc1Cl)C1CCCN(c2ncnc3c2nc2n3CCCCC2)C1 (stereo not drawn),–,14.1µM,–,–
CCOC(=O)c1cc(S(=O)(=O)N2CCN(c3ccc(C(C)=O)cc3)CC2)[nH]n1,·,–,–,–
O=C(OC1CC2CCC(C1)[N+]21CCCC1)C(O)(c1ccccc1)c1ccccc1 (stereo not drawn),·,·,–,·
O=C1CS(=O)(=O)C2(C(=O)N(Cc3ccccc3)c3ccccc32)N1c1ccc(F)c(Cl)c1 (stereo not drawn),–,20µM,–,–
N#C/C(=C/c1ccc(N2CCCCCC2)o1)c1ccc(Cl)cc1,–,–,22µM,–
CN(C)S(=O)(=O)c1cccc(NC(=O)c2cc3ccccc3o2)c1,·,8.9µM,–,–
COc1cccc(N2CCN(CC(=O)NCc3ccc(F)cc3)CC2)c1,·,·,–,·
O=C1C=C(c2cc(F)ccc2F)C[C@@H](c2ccc(F)cc2)C1,–,22µM,–,–
CNC(=S)N1CCC(Cc2ccccc2)CC1,–,–,–,?
COc1ccc(OC)c(CNC(=O)c2c(C)oc3ncn(CC(C)C)c(=O)c23)c1,·,?,–,–
CC(C(=O)Nc1ccccc1)N1C(=O)c2ccccc2C1=O (stereo not drawn),–,–,–,–
C#CCN(C[C@@H]1[C@@H](OC(=O)NCc2ccco2)[C@@H](OC(=O)NCc2ccco2)Cn2c(=O)ccc(=O)n21)S(=O)(=O)c1ccc(C)cc1,–,–,?,–
CCN1C(=O)c2ccccc2Sc2ccc(NC(=O)COc3ccc(Cl)cc3)cc21,·,–,–,–
CCCCc1ccc(NC(=S)NCc2cccc(OC)c2)cc1,–,–[0.397 µM],–,10µM
SMILES,aSyn rescue,TDP-43 yeast inh,FUS suppressor,Abeta yeast res
CCOc1ccc(N(CC(=O)NCCSCc2ccccc2Cl)S(C)(=O)=O)cc1,–,–,–,–
Cc1cccc(NC(=O)N2CC(=O)Nc3sc4c(c3C2c2ccccc2)CCCC4)c1C (stereo not drawn),·,–,–,–
O=C(CSc1nccn1Cc1ccccc1)NCc1ccccc1Cl,–,–,–,–
CC(c1ccccc1)n1cc(C(=O)N2CCCC2)nn1 (stereo not drawn),·,·,–,·
Cc1ccccc1OCC(=O)NNC(=S)NC(=O)c1ccco1,?,7.08µM,–,?
Clc1cccc(OCc2nnc(-c3ccccc3Br)o2)c1,?,17.8µM,–,–
O=C(CNC(=O)c1ccc(Cl)cc1)OCc1cc(=O)n2ccsc2n1,·,–,–,–
Cc1cccc(C)c1NC(=O)C(c1ccc(C#N)cc1)n1c(=O)c(-c2cc3ccccc3[nH]2)nc2ccccc21 (stereo not drawn),–,10µM,–,?
Cc1ccc(C(=O)c2cn(Cc3ccccc3)c3nc(C)ccc3c2=O)cc1,·,11.2µM,–,–
Cc1ccc(-n2c(=O)c3oc4ccccc4c3n(Cc3cccc(F)c3)c2=O)cc1C,·,–,?,–
COc1ccc(S(=O)(=O)N(C)C[C@H]2Oc3ccc(NS(=O)(=O)c4ccc(F)cc4)cc3C(=O)N([C@H](C)CO)C[C@@H]2C)cc1,–,–,32µM,–
COc1cc(NC(=O)C2CC(c3c(F)cccc3Cl)=NO2)cc(OC)c1OC (stereo not drawn),–,–,–,–
COc1ccc(S(=O)(=O)Nc2ccc3c(c2)C(=O)N([C@H](C)CO)C[C@H](C)[C@@H](CN(C)S(=O)(=O)c2ccc(F)cc2)O3)cc1,–,–,?,–
Cc1cc(C)c(NC(=O)C(=O)NCCc2csc(-c3ccc(F)cc3)n2)c(C)c1,·,–,–,–
CCOC(=O)[C@H]1[C@H]2COc3ccc(Cl)cc3[C@@H]2N2C(=O)c3cc(Br)ccc3NC(=O)[C@@]12C,–,?,?,?
CC1(C(=O)Nc2ccc3c(c2)OCCO3)CN(S(C)(=O)=O)CC(=O)N1Cc1cccc(C(F)(F)F)c1 (stereo not drawn),–,22µM,–,–
CN(C)c1ccc(CNC(=O)C2CCCN(S(=O)(=O)c3ccc4c(ccn4C)c3)C2)cc1 (stereo not drawn),·,–,–,–
C/C(=N\NC(=O)c1cc2ccccc2cc1O)c1ccccn1,10µM,–,–,?
CC[C@@H]1C(c2ccccc2)=NN(c2ccc(Br)cc2)[C@H]1C(=O)N1CCOC1=O,?,?,–,–
O=C1C(Cc2ccccc2)Nc2ncnc(N3CCN(c4ccccc4)CC3)c2N1Cc1ccccc1 (stereo not drawn),–,–,–,–
Cc1ccc(C(=O)N2CCC(Oc3cccnc3)CC2)c(C)c1,·,·,–,·
CCCCCOc1ccc(NC(=O)Cc2csc(C)n2)cc1,·,–,–,–
COC(=O)c1sc(Nc2ccccc2)nc1C,–,12.6µM,–,–
CC(C)(C)c1ccc(/C=N/Nc2ccc(C(=O)O)cc2)cc1,–,15.8µM,–,–
CCNC(=O)N1CCN(/[N+]([O-])=N/Oc2ccc([N+](=O)[O-])cc2[N+](=O)[O-])CC1,–,·,·,·
SMILES,aSyn rescue,TDP-43 yeast inh,FUS suppressor,Abeta yeast res
CC1(C(=O)Nc2cccc3cccnc23)CCN1C(=O)Cc1ccc(Cl)cc1Cl (stereo not drawn),–,20µM,–,–
CC(=O)Oc1ccc2cc(-c3nc4c(s3)CCc3ccccc3-4)c(=O)oc2c1,–,·,·,·
CCCCc1ccc(/C=C(\C#N)C(N)=S)s1,–,20µM,–,?
Fc1ccc(N2CCN(c3ncnc4onc(-c5ccc(Cl)cc5)c34)CC2)cc1,·,17.8µM,–,–
O=C(NCCc1ccc(F)cc1)c1cc(=O)c2ccccc2o1,–,22.4µM,–,–
c1ccc(-n2nnnc2-c2cnc(-c3cccnc3)nc2-c2cccs2)cc1,–,32µM,?,–
COc1ccc(CNC(=O)c2cccc3c(-c4cccnc4)coc23)cc1OC,–,–,–,–
